Experimental data: PubChem BioAssay (NCI)
The panel holds about 83,000 compounds, 20% with a hit somewhere; the sample as a whole holds those more often.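 For each line, cells grew in 96-well plates with the test compound present at a single concentration for 48 hours.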 Unmarked numbers belong to inactive results. The source made the active and inactive calls. How the source made its calls: active means growth percent below 10; inactive means the rest.

system: DU-145 prostate; assay: NCI-60 one-dose screen, 48 h (100 = growth as untreated, 0 = no growth, -100 = all killed); conditions: 10 µM unless noted

Compound	growth
Nc1c(C(=O)Nc2c(Cl)cccc2Cl)sc2nc3c(cc12)CCCC3	88.4%
COc1cc2ncnc(Nc3ccc(OCc4cccc(F)c4)c(Cl)c3)c2cc1NC(=O)C1CCCC1	78.3%
O=C(N/N=C/c1ccccc1SSc1ccccc1/C=N/NC(=O)c1ccccc1)c1ccccc1	35.3%
C[C@@H]1CCCCCCCCC[C@H](O)C(=O)C[C@@H](SC[C@@H](O)C(=O)O)C(=O)O1	95.2%
C=C(C)[C@@H]1CC[C@]2(C)[C@H](CC=C3[C@@H]4CC(C)(C)CC[C@]4(C(=O)OC)CC[C@]32C)[C@@]1(C)CC/C(N)=N/O	75.1%
C=C(C)[C@@H]1CC[C@]2(C)[C@H](CC=C3[C@@H]4CC(C)(C)CC[C@]4(C=O)CC[C@]32C)[C@@]1(C)CCCN	93.3%
Cc1ccc(/C=C(\C#N)c2cc3ccccc3n2C)cc1	25.5%
N=C(N)c1ccc(S(N)(=O)=O)cc1	104%
COc1ccc(-c2cc(=O)oc3ccc(Cl)cc23)cc1F	14.7%
CCSc1sc(-c2ccc(C)cc2)nc1[P+](c1ccccc1)(c1ccccc1)c1ccccc1	4.57% (active)
COC(=O)[C@]12CC[C@@H](C)[C@H](C)[C@@H]1C1=CC(=O)[C@@H]3[C@@]4(C)C[C@@H](O)[C@H](O)[C@@]5(C)COC(=C45)C[C@@]3(C)[C@]1(C)CC2	92.7%
O=S(=O)(NCCNc1cc(-c2cn(-c3ccccc3)nc2-c2cccc(O)c2)ccn1)c1ccc(Br)cc1	52.2%
